Measurements: the supplement of paper PMC11732987, “Enantioselective OTUD7B fragment discovery through chemoproteomics screening and high-throughput optimisation” (Communications Chemistry, 2025)

Key:
Experiment in all cases: log2 ratio of Biotin-Ahx-Ub-VS probe labelling (fragment/DMSO); higher = less target engagement (more negative = stronger competition), active = hit call of the paper (q ≤ 0.05, log2 ratio ≤ -1)
Conditions in all cases: compound concentration: 200 uM; treatment time: 3 h
[1] = target: USP34 (UniProt Q70CQ2)
Procedure, shortened: (§1)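 Triplicate samples of HEK293T lysate, 495 µg each, received fragment at 200 µM or vehicle for 3 h, followed by Biotin-Ahx-Ub-VS (0.5 µM final) for 1 h. After NeutrAvidin enrichment of labelled DUBs and LysC/trypsin digestion, peptides were run by diaPASEF LC-MS/MS. The values are average log2 fragment/vehicle ratios from global-median-normalised Spectronaut label-free quantities, tested by unpaired t-test on proteins having ≥2 unique peptides.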

[2] = target: T1, USP36 (UniProt Q9P275)
T1 sequence (whole entry): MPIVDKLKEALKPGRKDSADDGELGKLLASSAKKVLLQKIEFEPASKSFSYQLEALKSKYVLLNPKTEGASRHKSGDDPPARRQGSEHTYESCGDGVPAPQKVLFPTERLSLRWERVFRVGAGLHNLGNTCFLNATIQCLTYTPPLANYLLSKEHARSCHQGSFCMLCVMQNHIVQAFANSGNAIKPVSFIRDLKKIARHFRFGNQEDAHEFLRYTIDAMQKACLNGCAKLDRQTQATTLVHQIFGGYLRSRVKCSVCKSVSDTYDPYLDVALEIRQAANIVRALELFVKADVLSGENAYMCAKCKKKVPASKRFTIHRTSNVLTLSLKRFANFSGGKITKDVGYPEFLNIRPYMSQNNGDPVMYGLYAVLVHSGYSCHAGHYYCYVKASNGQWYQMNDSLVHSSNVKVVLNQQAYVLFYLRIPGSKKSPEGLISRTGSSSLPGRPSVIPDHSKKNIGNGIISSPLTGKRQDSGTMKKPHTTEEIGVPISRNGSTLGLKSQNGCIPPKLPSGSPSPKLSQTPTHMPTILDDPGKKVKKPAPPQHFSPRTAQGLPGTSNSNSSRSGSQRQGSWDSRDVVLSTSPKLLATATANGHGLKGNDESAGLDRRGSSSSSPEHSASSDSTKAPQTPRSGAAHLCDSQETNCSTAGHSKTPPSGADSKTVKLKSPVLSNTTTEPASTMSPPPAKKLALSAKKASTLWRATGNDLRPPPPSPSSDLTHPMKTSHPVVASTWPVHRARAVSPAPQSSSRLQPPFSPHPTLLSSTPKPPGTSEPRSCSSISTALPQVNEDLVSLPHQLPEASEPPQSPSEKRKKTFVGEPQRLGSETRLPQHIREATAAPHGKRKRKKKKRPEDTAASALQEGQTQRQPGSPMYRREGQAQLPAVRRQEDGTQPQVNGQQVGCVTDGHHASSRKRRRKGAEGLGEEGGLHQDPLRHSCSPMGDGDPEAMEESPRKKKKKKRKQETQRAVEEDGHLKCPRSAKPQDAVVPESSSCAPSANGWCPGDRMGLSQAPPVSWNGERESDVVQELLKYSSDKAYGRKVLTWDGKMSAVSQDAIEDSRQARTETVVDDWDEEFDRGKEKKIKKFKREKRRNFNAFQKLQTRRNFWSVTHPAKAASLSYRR
Procedure, shortened: as §1

[3] = target: T2, USP38 (UniProt Q8NB14)
T2 sequence (whole entry): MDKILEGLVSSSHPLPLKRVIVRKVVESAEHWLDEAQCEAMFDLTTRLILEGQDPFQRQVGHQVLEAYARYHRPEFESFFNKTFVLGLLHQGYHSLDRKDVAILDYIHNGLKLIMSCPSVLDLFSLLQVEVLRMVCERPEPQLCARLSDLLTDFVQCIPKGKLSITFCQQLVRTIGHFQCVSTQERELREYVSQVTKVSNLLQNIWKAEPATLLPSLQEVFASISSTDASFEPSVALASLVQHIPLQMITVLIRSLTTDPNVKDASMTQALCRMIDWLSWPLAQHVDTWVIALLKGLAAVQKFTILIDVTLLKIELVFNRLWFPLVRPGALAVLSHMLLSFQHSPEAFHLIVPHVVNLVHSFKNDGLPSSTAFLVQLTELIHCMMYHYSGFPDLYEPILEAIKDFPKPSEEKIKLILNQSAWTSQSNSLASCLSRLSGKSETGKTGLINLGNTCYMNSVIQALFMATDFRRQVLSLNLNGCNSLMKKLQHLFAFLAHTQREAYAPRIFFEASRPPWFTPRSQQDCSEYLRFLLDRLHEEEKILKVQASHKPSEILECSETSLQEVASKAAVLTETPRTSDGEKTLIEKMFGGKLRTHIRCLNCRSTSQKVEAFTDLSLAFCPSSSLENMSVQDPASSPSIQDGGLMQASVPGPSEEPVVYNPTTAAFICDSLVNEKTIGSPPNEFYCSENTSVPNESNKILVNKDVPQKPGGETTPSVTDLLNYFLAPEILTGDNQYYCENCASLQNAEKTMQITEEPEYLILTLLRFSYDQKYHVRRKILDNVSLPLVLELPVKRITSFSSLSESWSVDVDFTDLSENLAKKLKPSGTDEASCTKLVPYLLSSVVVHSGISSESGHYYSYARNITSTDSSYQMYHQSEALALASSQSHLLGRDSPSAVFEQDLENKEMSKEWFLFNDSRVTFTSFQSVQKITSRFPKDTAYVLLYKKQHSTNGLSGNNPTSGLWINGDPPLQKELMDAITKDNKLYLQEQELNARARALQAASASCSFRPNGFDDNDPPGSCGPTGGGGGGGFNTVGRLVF
Procedure, shortened: as §1

[4] = target: T3, USP39 (UniProt Q53GS9)
T3 sequence (whole entry): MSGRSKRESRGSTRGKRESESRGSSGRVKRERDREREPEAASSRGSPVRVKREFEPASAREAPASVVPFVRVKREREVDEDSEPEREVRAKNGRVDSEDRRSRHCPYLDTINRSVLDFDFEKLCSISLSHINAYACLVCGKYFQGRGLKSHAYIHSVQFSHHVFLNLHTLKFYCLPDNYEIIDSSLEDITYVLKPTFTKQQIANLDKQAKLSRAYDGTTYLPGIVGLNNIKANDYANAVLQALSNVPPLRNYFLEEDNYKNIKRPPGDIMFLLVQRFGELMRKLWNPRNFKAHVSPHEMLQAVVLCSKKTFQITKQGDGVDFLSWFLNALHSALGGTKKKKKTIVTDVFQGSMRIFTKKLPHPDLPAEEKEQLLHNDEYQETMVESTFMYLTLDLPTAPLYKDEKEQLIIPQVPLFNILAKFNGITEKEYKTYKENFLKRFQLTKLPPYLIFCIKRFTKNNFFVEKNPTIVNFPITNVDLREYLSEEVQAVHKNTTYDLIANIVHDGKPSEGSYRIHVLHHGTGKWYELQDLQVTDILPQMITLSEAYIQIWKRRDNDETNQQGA
Procedure, shortened: as §1

[5] = target: T4, USP4 (UniProt Q13107)
T4 sequence (whole entry): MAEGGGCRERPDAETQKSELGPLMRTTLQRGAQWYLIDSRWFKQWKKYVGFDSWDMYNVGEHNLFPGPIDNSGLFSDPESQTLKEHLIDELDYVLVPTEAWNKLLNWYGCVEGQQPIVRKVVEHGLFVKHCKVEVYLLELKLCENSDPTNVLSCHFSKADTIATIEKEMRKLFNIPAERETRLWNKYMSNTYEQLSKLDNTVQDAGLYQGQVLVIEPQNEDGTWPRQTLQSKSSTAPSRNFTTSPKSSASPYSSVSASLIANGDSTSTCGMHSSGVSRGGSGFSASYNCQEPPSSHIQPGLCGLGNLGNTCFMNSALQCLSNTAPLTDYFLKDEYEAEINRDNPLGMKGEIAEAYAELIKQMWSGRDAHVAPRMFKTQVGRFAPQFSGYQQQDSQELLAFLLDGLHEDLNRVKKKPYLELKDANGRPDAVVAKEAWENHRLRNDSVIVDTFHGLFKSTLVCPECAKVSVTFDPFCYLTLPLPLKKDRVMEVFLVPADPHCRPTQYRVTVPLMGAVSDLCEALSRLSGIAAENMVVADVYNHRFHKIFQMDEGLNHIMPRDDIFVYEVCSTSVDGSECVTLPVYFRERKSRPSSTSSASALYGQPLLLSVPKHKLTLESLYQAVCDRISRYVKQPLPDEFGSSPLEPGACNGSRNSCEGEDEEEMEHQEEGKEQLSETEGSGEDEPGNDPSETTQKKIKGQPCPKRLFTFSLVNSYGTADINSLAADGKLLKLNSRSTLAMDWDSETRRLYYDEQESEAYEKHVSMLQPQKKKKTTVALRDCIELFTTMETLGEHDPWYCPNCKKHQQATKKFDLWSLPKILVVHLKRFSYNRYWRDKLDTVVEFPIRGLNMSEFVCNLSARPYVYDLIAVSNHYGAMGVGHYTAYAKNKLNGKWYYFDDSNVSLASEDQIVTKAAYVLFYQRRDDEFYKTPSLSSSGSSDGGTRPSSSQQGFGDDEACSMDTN
Procedure, shortened: as §1

Measured: log2 ratio of Biotin-Ahx-Ub-VS probe labelling

Sequence of USP34 (Q70CQ2 whole entry, the tested form may be a part): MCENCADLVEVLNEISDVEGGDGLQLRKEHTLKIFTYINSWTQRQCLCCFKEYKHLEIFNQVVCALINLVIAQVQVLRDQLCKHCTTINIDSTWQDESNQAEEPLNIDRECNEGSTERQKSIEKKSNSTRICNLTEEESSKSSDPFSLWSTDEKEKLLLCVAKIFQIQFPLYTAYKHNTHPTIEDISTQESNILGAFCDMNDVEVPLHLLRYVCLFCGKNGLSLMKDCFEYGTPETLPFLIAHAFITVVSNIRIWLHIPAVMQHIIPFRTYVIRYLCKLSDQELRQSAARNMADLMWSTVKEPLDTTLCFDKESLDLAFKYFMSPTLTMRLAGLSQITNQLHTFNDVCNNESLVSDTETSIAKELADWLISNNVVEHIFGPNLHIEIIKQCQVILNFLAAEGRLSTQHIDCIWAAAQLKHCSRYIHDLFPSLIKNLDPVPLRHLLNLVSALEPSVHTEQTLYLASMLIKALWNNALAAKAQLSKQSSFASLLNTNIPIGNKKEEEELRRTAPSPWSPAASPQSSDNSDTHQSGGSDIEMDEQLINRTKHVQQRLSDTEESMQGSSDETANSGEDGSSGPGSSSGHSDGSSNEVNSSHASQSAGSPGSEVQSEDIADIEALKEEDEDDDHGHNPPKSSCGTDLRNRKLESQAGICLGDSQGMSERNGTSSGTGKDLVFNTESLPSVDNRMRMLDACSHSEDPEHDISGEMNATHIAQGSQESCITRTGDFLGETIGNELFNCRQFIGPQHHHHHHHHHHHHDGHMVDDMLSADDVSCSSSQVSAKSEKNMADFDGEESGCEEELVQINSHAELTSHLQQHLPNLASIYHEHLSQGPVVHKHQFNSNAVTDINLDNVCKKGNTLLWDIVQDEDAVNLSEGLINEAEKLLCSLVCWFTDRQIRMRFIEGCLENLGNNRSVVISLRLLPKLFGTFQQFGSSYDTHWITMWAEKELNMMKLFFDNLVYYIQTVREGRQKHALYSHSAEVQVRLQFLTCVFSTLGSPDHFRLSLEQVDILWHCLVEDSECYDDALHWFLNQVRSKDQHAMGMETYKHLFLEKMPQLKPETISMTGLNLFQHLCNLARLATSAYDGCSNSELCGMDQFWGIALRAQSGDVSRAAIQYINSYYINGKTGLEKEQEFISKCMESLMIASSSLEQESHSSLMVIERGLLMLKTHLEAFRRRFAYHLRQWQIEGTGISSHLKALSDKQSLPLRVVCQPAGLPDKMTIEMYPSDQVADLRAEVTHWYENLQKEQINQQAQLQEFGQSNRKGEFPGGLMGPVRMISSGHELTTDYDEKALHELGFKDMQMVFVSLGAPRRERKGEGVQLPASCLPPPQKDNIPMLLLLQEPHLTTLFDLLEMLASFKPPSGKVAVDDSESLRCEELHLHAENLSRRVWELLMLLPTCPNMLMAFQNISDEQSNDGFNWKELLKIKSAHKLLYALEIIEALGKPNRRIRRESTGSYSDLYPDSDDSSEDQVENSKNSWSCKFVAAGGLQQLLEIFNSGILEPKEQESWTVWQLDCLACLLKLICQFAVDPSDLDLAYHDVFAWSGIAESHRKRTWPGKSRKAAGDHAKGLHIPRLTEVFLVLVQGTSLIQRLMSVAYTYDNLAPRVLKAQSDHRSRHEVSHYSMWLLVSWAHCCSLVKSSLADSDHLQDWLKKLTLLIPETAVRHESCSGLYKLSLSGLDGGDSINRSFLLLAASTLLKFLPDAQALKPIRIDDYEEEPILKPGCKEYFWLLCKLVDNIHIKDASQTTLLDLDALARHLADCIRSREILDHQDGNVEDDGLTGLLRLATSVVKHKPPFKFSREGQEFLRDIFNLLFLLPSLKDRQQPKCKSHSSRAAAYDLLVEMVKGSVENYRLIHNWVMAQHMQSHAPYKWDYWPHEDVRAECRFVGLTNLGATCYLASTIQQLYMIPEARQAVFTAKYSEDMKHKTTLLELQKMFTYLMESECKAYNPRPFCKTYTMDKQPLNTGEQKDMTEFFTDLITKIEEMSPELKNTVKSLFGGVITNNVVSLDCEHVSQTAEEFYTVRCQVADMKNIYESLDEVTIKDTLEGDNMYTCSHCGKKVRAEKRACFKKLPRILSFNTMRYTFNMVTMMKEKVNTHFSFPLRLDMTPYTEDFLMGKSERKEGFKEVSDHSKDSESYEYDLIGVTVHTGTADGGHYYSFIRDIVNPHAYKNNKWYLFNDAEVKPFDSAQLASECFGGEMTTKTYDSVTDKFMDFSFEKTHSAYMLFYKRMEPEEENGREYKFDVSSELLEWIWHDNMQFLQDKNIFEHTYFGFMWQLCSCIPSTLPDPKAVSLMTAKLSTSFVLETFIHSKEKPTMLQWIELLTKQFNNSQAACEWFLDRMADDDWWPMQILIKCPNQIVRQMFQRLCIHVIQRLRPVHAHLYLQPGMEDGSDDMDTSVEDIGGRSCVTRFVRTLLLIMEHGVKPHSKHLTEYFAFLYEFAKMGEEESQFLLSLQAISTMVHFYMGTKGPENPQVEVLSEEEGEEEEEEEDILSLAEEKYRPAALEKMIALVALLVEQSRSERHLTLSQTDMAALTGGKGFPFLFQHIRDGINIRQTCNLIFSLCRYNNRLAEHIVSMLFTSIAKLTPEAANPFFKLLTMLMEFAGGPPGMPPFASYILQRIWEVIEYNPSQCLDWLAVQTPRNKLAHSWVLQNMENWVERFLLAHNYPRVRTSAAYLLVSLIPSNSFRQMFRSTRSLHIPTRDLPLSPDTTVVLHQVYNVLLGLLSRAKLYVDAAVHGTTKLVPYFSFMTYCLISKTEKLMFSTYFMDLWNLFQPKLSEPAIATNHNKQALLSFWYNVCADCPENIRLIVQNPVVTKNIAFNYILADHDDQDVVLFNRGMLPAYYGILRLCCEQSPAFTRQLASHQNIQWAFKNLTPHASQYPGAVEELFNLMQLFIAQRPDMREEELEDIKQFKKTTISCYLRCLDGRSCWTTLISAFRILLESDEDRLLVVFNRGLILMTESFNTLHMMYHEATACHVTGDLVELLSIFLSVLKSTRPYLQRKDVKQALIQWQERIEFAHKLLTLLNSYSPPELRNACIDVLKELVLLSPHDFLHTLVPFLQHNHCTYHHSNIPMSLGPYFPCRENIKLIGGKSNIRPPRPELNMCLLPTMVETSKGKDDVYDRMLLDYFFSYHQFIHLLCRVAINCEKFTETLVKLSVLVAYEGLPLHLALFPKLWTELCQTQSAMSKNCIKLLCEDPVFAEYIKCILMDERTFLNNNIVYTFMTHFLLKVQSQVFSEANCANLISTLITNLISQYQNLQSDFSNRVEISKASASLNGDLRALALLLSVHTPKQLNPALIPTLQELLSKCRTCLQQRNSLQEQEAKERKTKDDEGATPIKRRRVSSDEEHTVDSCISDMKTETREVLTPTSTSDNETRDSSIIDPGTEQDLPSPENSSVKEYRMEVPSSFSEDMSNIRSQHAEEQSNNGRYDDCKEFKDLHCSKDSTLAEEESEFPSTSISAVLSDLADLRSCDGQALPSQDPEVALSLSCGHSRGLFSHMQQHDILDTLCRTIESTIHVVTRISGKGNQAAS

COCC[C@@H](NC(=O)CCl)c1ccccc1
inactive: [1] -0.0495 | [2] -0.11 | [3] 0.0786 | [4] -0.0498 | [5] 0.0432
